# Assay results: PubChem BioAssay
# Calls of active or inactive are those of the source.
# Key:
# [1] = tested on: Plasmodium falciparum Sir2 (PF13_0152, Sir2A); assay: pfSir2 binders on small-molecule microarrays, primary screen, biochemical, small-molecule microarray, 635 nm fluorescence (AID 1098); conditions: small-molecule microarray binding, fluorescence 635 nm; higher = more signal;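 note: score merges spot fluorescence intensity with its signal-to-noise ratio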
# [2] = small-molecule microarray binders of probe aDKK1, primary screen, biochemical, biotinylated probe, 635/667 nm fluorescence (AID 1099); conditions: higher = more signal;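 note: score merges 667nm spot fluorescence with signal to noise across triplicate slides; reference of the scale not given here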
# [3] = small-molecule microarray binders of probe aCHRDL2, primary screen, biochemical, biotinylated probe, 635/667 nm fluorescence (AID 1100); conditions: higher = more signal
# [4] = splicing luciferase reporter signal modulators, primary screen, spliceosome inhibition project, cell-based, HEK293, splice +/- reporter (AID 1101); conditions: luminescence, 24 h, higher = more signal, called active from +8 up or from −8 down;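 note: HEK293 cells carrying a splicing-competent luciferase reporter gene; test concentration not given here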
# [5] = biological target: Fibroblast growth factor 10 (Homo sapiens) (UniProt O15520); assay: FGF10 binders on small-molecule microarrays, primary screen, biochemical, small-molecule microarray, 635 nm fluorescence (AID 1102); conditions: FGF10 binding, fluorescence 635 nm, higher = more signal
# Fibroblast growth factor 10 (Homo sapiens), sequence (O15520 whole entry, looked up): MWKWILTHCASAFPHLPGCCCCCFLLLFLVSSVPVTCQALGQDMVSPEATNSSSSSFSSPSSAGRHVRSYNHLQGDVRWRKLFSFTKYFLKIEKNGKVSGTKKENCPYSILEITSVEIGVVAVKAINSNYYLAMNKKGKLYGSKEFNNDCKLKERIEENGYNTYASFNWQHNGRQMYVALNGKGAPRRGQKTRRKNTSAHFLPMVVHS
# [6] = tested on: glycogen synthase kinase-3 (GSK3A per assay name; protocol says GSK3B); assay: GSK3 binders on small-molecule microarrays, primary screen, biochemical, small-molecule microarray, 635 nm fluorescence, GSK3A (AID 1103); conditions: small-molecule microarray binding, fluorescence 635 nm; higher = more signal; note: the record names both GSK3A and GSK3B
# [7] = biological target: Epidermal growth factor receptor (Homo sapiens) (UniProt P00533); assay: EGFR binders on small-molecule microarrays, primary screen, biochemical, small-molecule microarray, 635 nm fluorescence (AID 1104); conditions: EGFR binding, higher = more signal;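 note: score merges 667 nm emission intensity with spot signal to noise over triplicate slides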
# Epidermal growth factor receptor (Homo sapiens), sequence (P00533 whole entry, looked up): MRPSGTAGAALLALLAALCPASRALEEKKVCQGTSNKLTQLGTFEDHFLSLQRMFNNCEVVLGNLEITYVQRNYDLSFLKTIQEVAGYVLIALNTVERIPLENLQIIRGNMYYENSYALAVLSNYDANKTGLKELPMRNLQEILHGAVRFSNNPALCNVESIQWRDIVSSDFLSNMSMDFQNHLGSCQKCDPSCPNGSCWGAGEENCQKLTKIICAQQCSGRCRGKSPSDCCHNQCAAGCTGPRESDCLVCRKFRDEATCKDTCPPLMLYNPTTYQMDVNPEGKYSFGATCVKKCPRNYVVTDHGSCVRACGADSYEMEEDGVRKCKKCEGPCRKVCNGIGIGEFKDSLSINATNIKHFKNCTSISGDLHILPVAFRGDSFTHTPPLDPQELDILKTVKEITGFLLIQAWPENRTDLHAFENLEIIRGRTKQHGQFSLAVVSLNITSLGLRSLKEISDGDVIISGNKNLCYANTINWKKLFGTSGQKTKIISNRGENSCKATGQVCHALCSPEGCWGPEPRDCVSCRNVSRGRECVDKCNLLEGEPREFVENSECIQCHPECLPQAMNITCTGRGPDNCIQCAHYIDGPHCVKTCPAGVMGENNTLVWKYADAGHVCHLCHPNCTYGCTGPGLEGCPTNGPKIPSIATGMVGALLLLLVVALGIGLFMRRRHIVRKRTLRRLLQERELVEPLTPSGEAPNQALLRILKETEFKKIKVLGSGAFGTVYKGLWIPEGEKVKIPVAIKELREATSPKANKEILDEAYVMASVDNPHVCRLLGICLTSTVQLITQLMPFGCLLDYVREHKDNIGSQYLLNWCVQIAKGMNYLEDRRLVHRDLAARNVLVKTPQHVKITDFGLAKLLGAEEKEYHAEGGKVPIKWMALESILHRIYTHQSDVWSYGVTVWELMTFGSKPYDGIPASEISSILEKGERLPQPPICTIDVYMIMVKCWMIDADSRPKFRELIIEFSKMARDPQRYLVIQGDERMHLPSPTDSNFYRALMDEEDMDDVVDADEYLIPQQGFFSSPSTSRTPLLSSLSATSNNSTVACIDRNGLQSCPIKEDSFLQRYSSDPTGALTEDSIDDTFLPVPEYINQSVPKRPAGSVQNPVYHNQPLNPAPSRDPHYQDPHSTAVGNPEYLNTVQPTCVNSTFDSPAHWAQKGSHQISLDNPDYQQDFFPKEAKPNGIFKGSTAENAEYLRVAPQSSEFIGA
# [8] = biological target: Follistatin-related protein 3 (Homo sapiens) (UniProt O95633); assay: FSTL3 binders on small-molecule microarrays, primary screen, biochemical, small-molecule microarray, 635 nm fluorescence (AID 1105); conditions: FSTL3 binding, higher = more signal;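 note: score merges emission near 667 nm and signal to noise per printed spot across three slides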
# Follistatin-related protein 3 (Homo sapiens), sequence (O95633 whole entry, looked up): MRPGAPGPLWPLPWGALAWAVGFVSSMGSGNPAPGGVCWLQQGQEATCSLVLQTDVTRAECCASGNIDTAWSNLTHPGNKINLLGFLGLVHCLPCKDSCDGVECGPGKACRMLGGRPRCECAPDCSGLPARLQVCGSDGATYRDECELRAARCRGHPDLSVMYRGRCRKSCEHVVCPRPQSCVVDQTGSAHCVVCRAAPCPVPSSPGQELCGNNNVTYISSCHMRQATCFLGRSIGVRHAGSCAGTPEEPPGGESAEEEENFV
# [9] = biological target: Dickkopf-related protein 1 (Homo sapiens) (UniProt O94907); assay: DKK1 binders on small-molecule microarrays, primary screen, biochemical, small-molecule microarray, 635 nm fluorescence scan (AID 1106); conditions: DKK1 binding, higher = more signal;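 note: score merges emission near 667 nm with signal to noise over three replicate slides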
# Dickkopf-related protein 1 (Homo sapiens), sequence (O94907 whole entry, looked up): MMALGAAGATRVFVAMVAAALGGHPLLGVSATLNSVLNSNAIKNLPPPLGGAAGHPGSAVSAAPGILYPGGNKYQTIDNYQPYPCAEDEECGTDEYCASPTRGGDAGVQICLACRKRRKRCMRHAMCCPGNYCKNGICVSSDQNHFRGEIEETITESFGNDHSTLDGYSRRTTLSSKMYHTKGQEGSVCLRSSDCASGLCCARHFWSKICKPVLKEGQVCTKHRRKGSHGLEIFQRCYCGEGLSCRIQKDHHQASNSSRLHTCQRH
# [10] = tested on: Inhibin beta A chain (activin A); assay: INHBA (activin A) binders on microarrays, primary screen, biochemical, small-molecule microarray, 635 nm fluorescence scan (AID 1107); conditions: small-molecule microarray binding, higher = more signal;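 note: mouse activin A protein probed at 4.33 µg/mL on printed slides; score merges bound-protein fluorescence near 667 nm with spot signal-to-noise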
Structure (SMILES),composite z-score [1],composite z-score [2],composite z-score [3],z-score [4],composite z-score [5],composite z-score [6],composite z-score [7],composite z-score [8],composite z-score [9],composite z-score [10]
O=C1C2C=CC(C(O)c3c(F)cccc3Cl)N(Nc3ccccc3)C2C(=O)N1c1ccccc1 (stereo not given),0.741,0.532,0.256,-0.00944 (inactive),0.581,1.3,0.271,1.34,0.236,0.672
O=C1OCCC/C=C\[C@H]2OC34C=CCN(Cn5nnc6ccccc65)C(=O)[C@H]3N(CCO)C(=O)[C@@H]4C12 (stereo not given in full),1.31,-0.316,0.292,-1.48 (inactive),-0.468,-0.963,-0.898,-1.41,-1.14,-0.171
C=CC[C@]1(C(=O)N2CCCCC2)N=C(c2ccc(OCCCO)cc2)O[C@H]1c1ccccc1,1.25,1.16,1.11,-0.0569 (inactive),0.228,1.3,0.0792,-0.0013,0.191,1.11
O=C1NC(=O)C2C1C=CC(C(O)C(c1ccccc1)c1ccccc1)N2Nc1ccc(Cl)cc1Cl (stereo not given),0.496,0.824,1.11,1.44 (inactive),0.554,0.0932,-0.261,0.908,-0.737,0.974
CC1CC/C=C\[C@H]2OC34C=CCN(C(C)(C)C)C(=O)[C@H]3N(CCCCCCO)C(=O)[C@@H]4C2C(=O)O1 (stereo not given in full),2.05,-0.0908,0.416,-0.0517 (inactive),0.0444,-0.615,-0.777,-0.568,-0.957,1.13
COC(=O)[C@@]1(Cc2ccc(F)cc2)[C@H]2c3cc(C(=O)N(C)C)n(CC4CC4)c3C[C@H]2CN1C(=O)c1ccccc1,-0.0199,2.38,1.41,-1.59 (inactive),1.4,1.31,0.463,1.18,-0.637,0.14
CC(C)c1ccc(NN2C(C(O)C(c3ccccc3)c3ccccc3)C=CC3C(=O)N(c4ccccc4)C(=O)C32)cc1 (stereo not given),1.08,0.517,0.344,0.304 (inactive),1.31,1.26,0.438,1.06,0.238,0.203
C=CCOC(=O)[C@@H]1[C@H]2C(=O)O[C@H](c3ccccc3)[C@H](c3ccccc3)N2[C@H](c2ccc(OCCOC(=O)[C@@H]3C[C@@H]4C(=O)N5CCC[C@H]5C(=O)N4[C@@H]3c3ccc(O)cc3)cc2)[C@@]12C(=O)Nc1ccc(I)cc12,0.544,-0.627,-0.257,-1.98 (inactive),0.624,1.3,0.555,0.913,0.794,-0.495
C=C(CCCC)/C(=C/C[C@@H](OC(C)=O)c1ccccc1OCCO)c1cnc2ccccc2c1,0.561,0.149,0.12,-0.397 (inactive),0.732,0.21,-0.321,0.417,-0.0491,1.33
O=C(NCc1ccccc1)[C@@H]1c2ccccc2C(=O)N(CC23CC4CC(CC(C4)C2)C3)[C@H]1c1ccc(CO)cc1,1.6,-0.654,-0.524,0.152 (inactive),0.971,1.31,0.603,1.43,0.593,0.147
C[C@@]1([C@@H](NC(=O)c2ccccc2)c2ccc(-c3ccccc3)cc2)C[C@H]1C1CCCCC1,-0.443,1.18,1.26,0.665 (inactive),-0.145,-0.82,-0.573,-0.503,-0.932,1.09
O=C1O[C@@H](c2ccccc2)[C@@H](c2ccccc2)N2[C@@H](c3ccccc3OCCO)[C@]3(C(=O)Nc4ccc(C#CC5=CCCCC5)cc43)[C@@H](C(=O)Nc3nc4ccccc4s3)[C@H]12,1.5,0.0826,-0.0401,-0.459 (inactive),1.32,1.29,0.463,1.23,0.619,0.137
CCCC#C[Si](O[C@H](CC)c1cn([C@H](CO)Cc2ccccc2)nn1)(C(C)C)C(C)C,0.947,0.111,-0.467,-0.118 (inactive),0.955,0.379,0.371,1.15,0.82,-0.253
COC(=O)[C@@]1(Cc2ccc(OC)cc2)[C@H]2c3cc(C(=O)N4CCCC4)n(Cc4ccsc4Br)c3C[C@H]2CN1C(=O)c1ccccc1,0.824,0.597,1.08,2.42 (inactive),-0.125,0.386,-0.248,-0.246,-0.752,0.741
COc1ccc(COC2OC[C@]3(C)[C@H]4C5=C(CN3C(=O)OC(C)(C)C)[C@H](C)C(CO)C(CO)C5CC[C@@H]24)cc1 (stereo not given in full),1,1.06,0.983,-0.807 (inactive),0.755,1.3,-0.452,1.07,-0.432,0.797
COC(=O)[C@@]1(Cc2ccc(F)cc2)[C@H]2c3cc(C(=O)N(C)C)n(Cc4nc5ccccc5[nH]4)c3C[C@H]2CN1C(=O)c1ccccc1,1.62,0.69,0.969,-1.62 (inactive),0.63,-0.136,0.314,0.296,-0.419,0.538

Structure (SMILES),composite z-score [1],composite z-score [2],composite z-score [3],z-score [4],composite z-score [5],composite z-score [6],composite z-score [7],composite z-score [8],composite z-score [9],composite z-score [10]
COCCOC(=O)N1C(=O)[C@@]2(c3cc(C#Cc4ccc(OC)cc4)ccc31)[C@H](c1ccccc1OCCO)N1[C@H](c3ccccc3)[C@H](c3ccccc3)OC(=O)[C@H]1[C@@H]2C(=O)N1CCN(c2ncccn2)CC1,0.864,-0.0148,0.116,-0.0173 (inactive),0.743,0.806,0.339,0.369,0.27,0.345
[N-]=[N+]=NCc1ccccc1[C@@H]1OC(c2ccc(OCCCO)cc2)=N[C@]1(CCS(=O)(=O)c1ccccc1)C(=O)NCCN1CCOCC1,0.916,0.934,0.952,-0.406 (inactive),1.42,1.05,0.778,1.46,0.535,0.745
CC1CC/C=C\[C@H]2OC34C=CCN(c5ccc(Cl)cc5)C(=O)[C@H]3N(CCO)C(=O)[C@]4(C)C2C(=O)O1 (stereo not given in full),0.111,-0.197,0.693,0.568 (inactive),-0.379,-0.15,-0.483,-0.646,-1.46,1.27
COC(=O)[C@@]1(Cc2ccccc2)[C@H]2c3cc(C(=O)N4CCCC4)n(Cc4cccc5ccccc45)c3C[C@H]2CN1C(=O)c1ccccc1,0.473,2.15,1.44,-1.33 (inactive),0.664,-0.348,0.0512,0.272,-0.922,1.07
CCOC(=O)C[C@H]1[C@H](OC(=O)c2cc3ccccc3oc2=O)[C@@H](NC(=O)Cc2ccc(OC)cc2)c2cc(OCCCO)ccc2N1C(=O)c1ccccc1,0.39,-0.351,-0.355,-0.854 (inactive),0.458,0.0878,0.436,0.23,0.313,0.726
NC(=O)[C@@H]1[C@H]2C(=O)O[C@H](c3ccccc3)[C@H](c3ccccc3)N2[C@H](c2ccc(O)cc2)[C@@]12C(=O)Nc1ccc(C#CC3(O)CCCCCC3)cc12,0.61,-0.127,0.523,0.0171 (inactive),-0.177,-1.05,-0.497,-0.846,-0.193,-0.257
COc1ccc(C(=O)Nc2ccc(CN3C(=O)[C@@]4(O[C@@H](CCn5cc([C@H](O)c6ccccc6)nn5)[C@H]([Si](C)(C)c5ccc(OC)cc5)[C@H]4C)c4ccccc43)cc2)cc1,0.834,-0.0682,0.512,-1.06 (inactive),-0.0022,0.054,-0.591,0.183,-0.347,0.975
O=C1C[C@]2(c3ccc([N+](=O)[O-])cc3)C(=O)N(CCN3CCOCC3)c3cc(CO)ccc3[C@H]2N1C1CCCCC1,0.781,0.42,0.828,-1.05 (inactive),-0.142,-0.587,-0.517,-0.875,-0.877,0.342
CN1C(=O)C2C=CC(C(O)C3=C[C@H]4C[C@@H](C3)C4(C)C)N(Nc3ccccc3)C2C1=O (stereo not given in full),0.46,0.462,0.63,0.757 (inactive),0.944,0.776,0.356,1.19,0.109,1.42
COC(=O)[C@@]1(Cc2ccccc2)[C@H]2c3cc(C(=O)N4CCCC4)n(Cc4nc5ccccc5[nH]4)c3C[C@H]2CN1C(=O)c1ccccc1,0.844,1.1,1.36,-1.52 (inactive),0.0471,1.19,-0.361,1.09,-0.137,0.831
CCCN1C(=O)[C@]2(CCS(=O)(=O)c3ccccc3)N=C(c3ccc(OCCCO)cc3)O[C@@H]2c2ccccc21,1.19,0.0947,0.766,-0.707 (inactive),0.533,1.32,0.0338,1.05,0.125,0.916
CC(C)N1C(=O)[C@@]2(Cc3ccccc31)c1ccccc1C(=O)N(C1CCCCC1)[C@H]2c1ccc(CO)cc1,1.15,-0.307,-0.194,0.0789 (inactive),0.206,0.856,0.507,1.17,0.788,0.899
CC(C)C(=C=CC[C@@H](O)c1ccccc1OCCO)CCO,0.116,-0.258,0.133,-0.0616 (inactive),1.36,0.0661,-0.195,0.0893,0.326,0.434
Cc1ccc(S[C@]2(C(=O)NCCN3CCOCC3)CC(=O)N(Cc3ccccc3Cl)[C@@H]2c2ccc(CO)cc2)cc1,0.588,-0.123,0.841,-1.38 (inactive),1,-1.4,-0.342,-0.51,-0.844,0.425
COCCOC(=O)N1C(=O)[C@@]2(c3cc(C#CCCO)ccc31)[C@H](c1ccc(OCCO)cc1)N1[C@H](c3ccccc3)[C@H](c3ccccc3)OC(=O)[C@H]1[C@@H]2C(=O)N1CCN(c2ncccn2)CC1,0.732,-0.104,0.27,0.319 (inactive),1.03,1.31,0.629,1.39,0.783,0.845
